Test results reported in PubChem BioAssay (Tox21).
Inconclusive results are not listed. The source made the active and inactive calls. Unless noted, calls follow the shape of the dose curve; as a rule, active = well fitted curve in the direction sought with a large enough effect in the repeat runs; inconclusive = weak or mixed curves; inactive = no such curve, though single readings can be large; an effect the other way counts as inactive or inconclusive.

Legend:
[1] = qHTS assay for small molecules that induce genotoxicity in human embryonic kidney cells expressing luciferase-tagged ATAD5 (AID 651632); also: nearly all actives have a fitted effect of over 15% in size
Summary of the method: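 DMSO vehicle served as the control. HEK293T reporter cells, 16 hr at 37C, then 30 min Amplite at room temperature; ATAD5 induction is measured as luciferase activity.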

[2] = qHTS assay for small molecule agonists of the p53 signaling pathway - cell viability (AID 651633; calls by dose curve;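 also: p53RE-bla HCT reporter cells with a stable beta-lactamase p53 reporter; series mostly up to about 83 µM; nearly all actives have a fitted effect of over 30% in size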)
Summary of the method: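 p53RE-bla cells, seeded at 4,000 per well and rested 5 h at 37 C/5% CO2, received compounds in DMSO for 16 h at 37 C. CellTiter-Glo was then added, and luminescence was read after 30 min at room temperature to gauge cytotoxicity.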

[3] = qHTS assay for small molecules that induce genotoxicity in human embryonic kidney cells expressing luciferase-tagged ATAD5 - cell viability (AID 651634; calls by dose curve; also: nearly all actives have a fitted effect of over 25% in size)
Summary of the method: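 Here HEK293T cells with the ATAD5 luciferase reporter are incubated with test compounds for 15.5 hr, and cytotoxicity is then gauged by measuring protease activity in live cells using fluorescence.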

[4] = qHTS assay to test for compound auto fluorescence at 590 nm (red) in HepG2 cells (AID 720674)
Summary of the method: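 Intrinsic compound fluorescence in the red window (Ex/Em 540/590 nm) is measured in attached HepG2 cells exposed for 1 hr, DMSO vehicle as baseline, benchmarked to Rose Bengal sodium.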

[5] = qHTS assay to test for compound auto fluorescence at 535 nm (green) in HepG2 cells (AID 720675)
[6] = qHTS assay to test for compound auto fluorescence at 460 nm (blue) in HEK293 cells (AID 720678)
Summary of the method: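 HEK293 cells (2,000 per well, medium with 10% dialyzed FBS) attached for 4-5 hr at 37C, then received compound and stood overnight at 37C, 5% CO2. Blue fluorescence was read at Ex/Em 405/460 nm and expressed relative to triamterene.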

[7] = qHTS assay to test for compound auto fluorescence at 590 nm (red) in HEK293 cells (AID 720679)
Summary of the method: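 HEK293 cells (2,000/well, medium with 10% dialyzed FBS) attached for 4-5 hr at 37C, received 23 nL compound and were incubated overnight at 37C, 5% CO2. Red fluorescence was then read at 540/590nm Ex/Em, referenced to Rose Bengal sodium.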

[8] = qHTS assay for small molecule disruptors of the mitochondrial membrane potential - cell viability (AID 720634; calls by dose curve;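 also: human HepG2 liver cancer cells; series mostly up to about 83 µM; nearly all actives have a fitted effect of over 20% in size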)
Summary of the method: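 Viability of HepG2 cells is scored from ATP content by luminescence; cells are exposed to compound for 1 hr at 37 C and 5% CO2, then dosed with m-MPI dye before the CellTiter-Glo reagent.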

[9] = qHTS assay for small molecule disruptors of the mitochondrial membrane potential (AID 720635)
Summary of the method: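 HepG2 cells (2,000/well) attached overnight at 37C, then took compound for 1 hr at 37C, 5% CO2. Mito-MPS dye was added for 30 min; fluorescence was read at 490/535 nm (monomers) and 540/590 nm (aggregates).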
% is scaled to controls: 0 for no effect and ±100 for the full control effect.

CN(C)CCOCCN(C)CCO
inactive: outcome [1] | outcome [2] | Potency [3] | outcome [4] | outcome [5] | outcome [6] | outcome [7]

F[Si-2](F)(F)(F)(F)F
inactive: outcome [1] | outcome [2] | outcome [8] | outcome [4] | outcome [5] | outcome [6] | outcome [7]

O=c1[nH]c(=O)c2[nH]c(=O)[nH]c2[nH]1
inactive: outcome [1] | outcome [2] | outcome [8] | outcome [4] | outcome [5] | outcome [6] | outcome [7]

C[CH2][Ge]([Cl])([CH2]C)[CH2]C
inactive: outcome [1] | outcome [2] | Potency [3] | outcome [8] | outcome [4] | outcome [5] | outcome [6] | outcome [7]

C[N+](C)(C)CC(O)CCl (configuration not stated)
inactive: outcome [1] | outcome [2] | Potency [3] | outcome [4] | outcome [5] | outcome [6] | outcome [7]

C[C@H](CCC(=O)NCC(=O)O)[C@H]1CC[C@H]2[C@@H]3[C@H](O)C[C@@H]4C[C@H](O)CC[C@]4(C)[C@H]3C[C@H](O)[C@]12C
inactive: outcome [1] | outcome [2] | outcome [8] | Potency [9] | outcome [4] | outcome [6] | outcome [7]

O=[Si]=O
inactive: outcome [1] | outcome [2] | outcome [8] | Potency [9] | outcome [4] | outcome [5] | outcome [6] | outcome [7]

Cc1oc(=O)oc1CN1CCN(c2cc3c(cc2F)c(=O)c(C(=O)O)c2n3C(C)S2)CC1 (configuration not stated)
inactive: outcome [1] | outcome [2] | outcome [8] | outcome [4] | outcome [5] | outcome [6] | outcome [7]

Cc1nc2ccccc2c(=O)o1
inactive: outcome [1] | outcome [2] | Potency [3] | outcome [8] | outcome [4] | outcome [6] | outcome [7]

CNC(=O)C(c1ccccc1)c1ccccc1
inactive: outcome [1] | outcome [2] | Potency [3] | outcome [8] | outcome [4] | outcome [6] | outcome [7]

NS(=O)(=O)c1ccccc1OC(F)(F)F
inactive: outcome [1] | outcome [2] | Potency [3] | outcome [8] | outcome [4] | outcome [5] | outcome [6] | outcome [7]

CCOC(=O)OCC/C(SC(=O)OCC)=C(\C)N(C=O)Cc1cnc(C)nc1N
inactive: outcome [1] | outcome [2] | outcome [8] | outcome [4] | outcome [5] | outcome [6] | outcome [7]

CCC(C)(CCC(C)C)C(=O)[O-].CCC(C)(CCC(C)C)C(=O)[O-].[Zn+2] (configuration not stated)
inactive: outcome [1] | outcome [2] | Potency [3] | outcome [8] | outcome [4] | outcome [6] | outcome [7]

CCCCCCCCCCCCOC(C)=O
inactive: outcome [1] | outcome [2] | Potency [3] | outcome [8] | outcome [4] | outcome [6] | outcome [7]

C=CCCCCCCCCCCC
inactive: activation [1] 1.83% [at 8.08 µM] | activity change, negative = cytotoxicity [2] 6.07% [at 8.08 µM] | activity, negative = cytotoxicity [3] -5.67% [at 8.08 µM] | activity change, negative = cytotoxicity [8] 9.56% [at 8.08 µM] | fluorescence, relative to Rose Bengal [4] 0.0415% [at 3.72 µM] | fluorescence, % of fluorescein control [5] 0.103% [at 3.72 µM] | fluorescence, % of triamterene [6] -0.171% [at 3.72 µM] | fluorescence, % of fluorescent control [7] -0.0532% [at 3.72 µM]

Cc1c(C(C)C)c(=O)n(-c2ccccc2)n1C
inactive: outcome [1] | outcome [2] | Potency [3] | outcome [8] | outcome [4] | outcome [6] | outcome [7]

CCCCC(CC)C(=O)OC(C)C (configuration not stated)
inactive: outcome [1] | outcome [2] | outcome [8] | outcome [4] | outcome [5] | outcome [6] | outcome [7]

CCOC(=O)C(C)(C)C
inactive: outcome [1] | outcome [2] | outcome [8] | Potency [9] | outcome [4] | outcome [5] | outcome [6] | outcome [7]

CCc1nccnc1C
inactive: outcome [1] | outcome [2] | Potency [3] | outcome [8] | outcome [4] | outcome [5] | outcome [6] | outcome [7]

CC(C)c1ccccc1O
inactive: outcome [1] | outcome [2] | outcome [8] | outcome [4] | outcome [5] | outcome [6] | outcome [7]

CC(C)CCC(=O)CCC(C)C
inactive: outcome [1] | outcome [2] | Potency [3] | outcome [8] | outcome [4] | outcome [5] | outcome [6] | outcome [7]

C[Si]1(C)N[Si](C)(C)N[Si](C)(C)N1
inactive: outcome [1] | outcome [2] | Potency [3] | outcome [8] | outcome [4] | outcome [5] | outcome [6] | outcome [7]
